The subject of assay [1] is UISO. Kind of assay: qHTS assay to identify novel small-molecules to repurpose for Merkel cell carcinoma treatment (AID 1296009). Also: nearly all actives have a fitted effect of over 60% in size. The settings on record: MCC and control cell lines, CellTiter-Glo viability, 72 h; series mostly up to 46 µM. The method in brief:
(§1)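 Cells were treated for 72 hr at 37 degree celsius with compounds in 8- or 11-point dose response. Viability was read by CellTiter-Glo luminescence, normalized to no-cell (cytotoxicity) and DMSO controls.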
(In qHTS, concentration-response curves come from the screen itself.)

In assay [2] the test system is WaGa. Described as above. The settings on record: MCC and control cell lines, CellTiter-Glo viability, 72 h; series mostly up to 46 µM. In short, it runs like this: as §1
Background: In ATP-based viability assays light output follows the ATP content of the culture.

Assay [3] has as its system MKL-2. The description is as above. The settings on record: MCC and control cell lines, CellTiter-Glo viability, 72 h; series mostly up to 46 µM. In short, it runs like this:
as §1

Assay [4] deals with Es-2. Description: Primary qHTS to identify gynecologic anti-cancer compounds using libraries of approved drugs and bioactive compounds (AID 1345084). Also: nearly all actives have a fitted effect of over 55% in size. The settings on record: Gynecologic cancer cell panel viability, ATPlite luminescence, 48 h; series mostly up to 57.5 µM. The method in brief:
(§2)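 Cytotoxicity screen measuring ATP content by luciferase luminescence. Each compound is applied at five concentrations for 48 h at 37 C with 5% CO2.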

Assay [5] concerns HeLa. The assay is described as above. Conditions: Gynecologic cancer cell panel viability, ATPlite luminescence, 48 h; series mostly up to 57.5 µM. The method in brief: as §2
The test system of assay [6] is OV90. Described as above. The settings on record: Gynecologic cancer cell panel viability, ATPlite luminescence, 48 h; series mostly up to 57.5 µM. In short, it runs like this: as §2
Assay [7] deals with PA-1. The assay is described as above. The settings on record: Gynecologic cancer cell panel viability, ATPlite luminescence, 48 h; series mostly up to 57.5 µM. In short, it runs like this: as §2
Assay [8] has as its system SKOV3. Described as above. The settings on record: Gynecologic cancer cell panel viability, ATPlite luminescence, 48 h; series mostly up to 57.5 µM. The method in brief: as §2
Assay [9] has as its system Tov-21-G. The assay is described as above. The settings on record: Gynecologic cancer cell panel viability, ATPlite luminescence, 48 h; series mostly up to 57.5 µM. In short, it runs like this:
as §2

Assay [10] has as its system Tov112D. Described as above. The settings on record: Gynecologic cancer cell panel viability, ATPlite luminescence, 48 h; series mostly up to 57.5 µM. The method in brief:
as §2

The nature of assay [11]: qHTS assay to identify inhibitors of the type 1 interferon - major histocompatibility complex class I in skeletal muscle: Counter screen cell viability and HiBit confirmation (AID 1347412). Also: nearly all actives have a fitted effect of over 60% in size. The settings on record: iHSKM muscle cells + IFN-b, HiBiT or CellTiter-Glo, 24 h. The method in brief:
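CRISPR HLA-B*08:01-HiBit immortalized human myoblasts (C25cl48) stimulated with 4 ng/ml IFN-beta and compounds (12-point 1:3, top 46 uM final) for 24 h at 37 C. Duplicate plates read by HiBit lytic luminescence or CellTiter Glo ATP.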

Assay [12] deals with NIH3T3. Description: qHTS assay to identify novel small-molecules to repurpose for Merkel cell carcinoma treatment (AID 1296009). Also: nearly all actives have a fitted effect of over 60% in size. The settings on record: MCC and control cell lines, CellTiter-Glo viability, 72 h; at 44.8 µM (top of the series) unless noted. In short, it runs like this:
as §1

In assay [13] the test system is C33A. Kind of assay: Primary qHTS to identify gynecologic anti-cancer compounds using libraries of approved drugs and bioactive compounds (AID 1345084). Also: nearly all actives have a fitted effect of over 55% in size. Conditions: Gynecologic cancer cell panel viability, ATPlite luminescence, 48 h; series mostly up to 57.5 µM. In short, it runs like this: as §2
The test system of assay [14] is CASKI. The description is as above. The settings on record: Gynecologic cancer cell panel viability, ATPlite luminescence, 48 h; series mostly up to 57.5 µM. In short, it runs like this: as §2
Assay [15] deals with Hek293T. The description is as above. The settings on record: Gynecologic cancer cell panel viability, ATPlite luminescence, 48 h, control line for the selectivity index; series mostly up to 57.5 µM. In short, it runs like this:
as §2

The test system of assay [16] is JEG-3. The assay is described as above. The settings on record: Gynecologic cancer cell panel viability, ATPlite luminescence, 48 h; series mostly up to 57.5 µM. In short, it runs like this: as §2
Assay [17] is described as follows: Drug repurposing screens with cells derived from glioblastoma tumor samples (AID 1345199). Also: nearly all actives have a fitted effect of over 40% in size. Conditions: GBM patient neurospheres viability, ATP luminescence, 48 h. The method in brief:
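Four patient lines of CD133+ GBM neurospheres were screened at several concentrations; hits were retested in those lines plus three slower-growing GBM lines, using 48-hour treatment and ATP-based viability.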

Assay [18] concerns CAOV3. Description: Primary qHTS to identify gynecologic anti-cancer compounds using libraries of approved drugs and bioactive compounds (AID 1345084). Also: nearly all actives have a fitted effect of over 55% in size. Conditions: Gynecologic cancer cell panel viability, ATPlite luminescence, 48 h; series mostly up to 57.5 µM. In short, it runs like this:
as §2

[19] abbreviates: at 45.9 µM (top of the series), tumour line B.
The mark [20] stands for this setting: at 45.9 µM (top of the series), tumour line D.
[21] abbreviates: at 46.1 µM (top of the series), tumour line C.

The structures appear in SMILES notation. Inconclusive results are not listed. Unmarked numbers belong to inactive results. The source made the active and inactive calls. Calls follow the shape of the dose curve; as a rule, active = well fitted curve in the direction sought with a large enough effect; inconclusive = small, poorly fitted or top-dose-only effect, or another doubt; inactive = no such curve, though single readings can be large; an effect the other way counts as inactive or inconclusive.

The source of these data is PubChem BioAssay (NCATS).
% is scaled to controls: 0 for no effect and ±100 for the full control effect; potency is read from the fitted curve at half-maximal effect.

On to `O=C1c2c(O)cc(O)cc2O[C@H](c2cc(O)c(O)c(O)c2)[C@H]1O`, for which the Potency entry in assay [1] is “inactive”. The Potency in assay [2] is 2.35 µM (active).
With `Cc1nc(N)sc1-c1ccnc(Nc2ccc(N3CCOCC3)cc2)n1`, the Potency entry in [3] was “inactive”. The Potency in assay [4] is 10 µM (active); in assay [5] it was 2.51 µM (active); in assay [6], 15.8 µM (active); in assay [7], 8.91 µM (active); in assay [8], 8.91 µM (active); in assay [9], 14.1 µM (active). For the same compound, the Potency is 12.6 µM (active) in [10] and 5.57 µM (active) in [11] (HiBiT).
With `O=c1c(O)c(-c2ccc(O)cc2)oc2cc(O)cc(O)c12`, the Potency in [2] is 3.72 µM (active).
For `CC1(C)CCC2=C(O1)c1ccccc1C(=O)C2=O`, the Potency in assay [2] was 26.4 µM (active); in assay [11] (HiBiT) it was 22.2 µM (active); in assay [11] (Viability) it was 24.9 µM (active).
With `C=CCc1ccc(O)c(-c2ccc(O)c(CC=C)c2)c1`, the Potency result in [2] was “inactive”.
Turning to `CC=CCC=CCCC(=O)[C@H]1O[C@@H]1C(N)=O`, the Potency entry in [1] and in assay [2] was “inactive” in each case.
Regarding `CC(C)(C(=O)NCC(F)(F)C(F)(F)F)C(=O)N[C@@H]1C(=O)Nc2ccccc2-c2ccccc21`, in assay [12], the result was inactive.
`CC(C)(C)NC(=O)Nc1cccc(Nc2ncc(F)c(NC(C)(C)CO)n2)c1`: the Potency result in assay [3], in assay [1], in assay [13], in [14], in [4] and in assay [15] was “inactive” throughout. Also, the Potency result in assay [16], in assay [6], in [7], in assay [8], in assay [9] and in [10] was “inactive” throughout.
As to `CC(C)n1nc(-c2ccc3oc(N)nc3c2)c2c(N)ncnc21`, the Potency is 0.0264 µM (active) in [1]; 2.24 µM (active) in assay [14]; 12.6 µM (active) in assay [5]; 0.316 µM (active) in assay [15]; 0.316 µM (active) in [6]; 0.316 µM (active) in [9]. Besides, the Potency in assay [11] (HiBiT) was 0.0991 µM (active).
For `CN[C@@H](C)C(=O)N[C@H]1CN(C(=O)CC(C)C)CC[C@H]2CC[C@@H](C(=O)NC(c3ccccc3)c3ccccc3)N2C1=O`, the Potency entry in assay [3], in assay [13], in [4], in [15], in [16] and in [6] was “inactive” each time. In addition, the Potency in assay [8] is 7.94 µM (active); in assay [9], 5.62 µM (active).
As for `O=c1[nH]cnc2c1ncn2[C@H]1CC[C@@H](CO)O1`, the Potency entry in assay [13], in assay [14], in assay [4], in assay [5], in assay [15] and in [16] was “inactive” in each case. The Potency entry in assay [6], in assay [7], in assay [8], in assay [9] and in [10] was “inactive” throughout. The activity, negative = cell killing is -2.39% in assay [17] (setting [19]); 8.81% in assay [17] (setting [20]); -25.7% in assay [17] (at 46 µM (top of the series), tumour line A); -15.1% in assay [17] (setting [21]).
For the compound `NS(=O)(=O)c1ccc(NC2=CC(=O)c3ccccc3C2=O)cc1`, the values for the Potency in [1], in [11] (HiBiT) and in [11] (Viability) were 2.64 µM (active), 3.52 µM (active) and 4.97 µM (active), respectively.
In the case of `COc1ccc(C2Sc3ccccc3N(CCN(C)C)C(=O)C2OC(C)=O)cc1` (stereo not drawn), the Potency entry in assay [13], in [14], in assay [4], in [5], in assay [15] and in assay [16] was “inactive” in each case. In addition, the Potency entry in assay [6], in assay [7], in assay [9] and in assay [10] was “inactive” in each case.
As to `CC(C)OC(=O)C(C)(C)Oc1ccc(C(=O)c2ccc(Cl)cc2)cc1`, the Potency entry in assay [13], in assay [18], in assay [14], in assay [5], in [16] and in assay [6] was “inactive” each time. The Potency entry in [7], in assay [8], in [9] and in assay [10] was “inactive” each time. In assay [17] (setting [19]), the activity, negative = cell killing was -21.9%. The Potency in [17] (tumour line A) is 11.2 µM (active).
Turning to `COc1cc(N2CCC(N3CCN(C)CC3)CC2)ccc1Nc1ncnc(Nc2ccccc2S(=O)(=O)C(C)C)n1`, the Potency entry in [3], in assay [2] and in assay [16] was “inactive” each time. The Potency was 10 µM (active) in assay [5], 8.91 µM (active) in assay [6], 7.94 µM (active) in assay [7] and 12.6 µM (active) in assay [9].
For the compound `CC/C(=C(\c1ccccc1)c1ccc(OCCN(C)C)cc1)c1ccccc1`, the Potency in assay [3] was 26.6 µM (active); in assay [1], 21.1 µM (active). For the same compound, the Potency result in assay [13], in [14], in [4], in [5], in [15] and in assay [16] was “inactive” throughout. Also, the Potency result in assay [9] and in [10] was “inactive” in each case.
As for `CC(=O)O[C@]1(C(C)=O)CC[C@H]2[C@@H]3C=C(Cl)C4=CC(=O)[C@@H]5C[C@@H]5[C@]4(C)[C@H]3CC[C@@]21C`, the Potency entry in assay [13], in assay [14], in assay [4], in assay [15], in assay [16] and in assay [6] was “inactive” throughout. Moreover, the Potency entry in assay [7], in [8], in assay [9] and in assay [10] was “inactive” in each case. For the same compound, the activity, negative = cell killing was -17.9% in assay [17] (setting [19]), -23% in [17] (setting [20]) and 2.8% in [17] (setting [21]).
For the compound `CC(=O)OC1C(C)OC(Oc2c(-c3ccc(O)cc3)oc3cc(O)cc(O)c3c2=O)C(O)C1OC(C)=O` (stereo not drawn), the Potency entry in assay [1] is “inactive”.
Regarding `CC(=O)Nc1ccc([C@H](C)C(=O)Nc2ncc(C(C)C)s2)cc1`, the Potency in [3] was 9.35 µM (active); in assay [1] it was 7.43 µM (active); in [13], 20 µM (active); in [4] it was 14.1 µM (active); in assay [15], 15.8 µM (active); in [7], 22.4 µM (active). Moreover, the Potency in assay [11] (HiBiT) is 2.49 µM (active). Further, the Potency result in assay [16] and in assay [8] was “inactive” throughout. Besides, the activity change, negative = inhibition in assay [11] (Viability, at 45.9 µM (top of the series)) is -0.582%.
On to `Nc1nc(F)nc2c1ncn2[C@@H]1O[C@H](COP(=O)(O)O)[C@@H](O)[C@H]1O`, for which the values for the Potency in [1] and in assay [2] were 13.2 µM (active) and 14.8 µM (active), respectively.
For `COc1ccc(-c2nc(N3CCOCC3)c3sc(CN(C)c4ncc(C(=O)NO)cn4)cc3n2)cn1`, the Potency in assay [1] was 0.0235 µM (active); in assay [2] it was 0.0026 µM (active); in assay [11] (HiBiT) it was 0.0279 µM (active).
For the compound `CNC(=O)c1ccccc1Sc1ccc2c(C=Cc3ccccn3)n[nH]c2c1`, in assay [2], the Potency is 11.8 µM (active).
